This is part of a sample that, as a whole, favours compounds with a hit. Of some 79,000 tested, about 15% had one in any assay. Cut-off read from the data, not from the text of the source: active = growth inhibition above about 70%; inactive = the rest.
Columns and labels:
[1] = NCI Yeast Anticancer Drug Screen. Data for the rad50 strain (AID 155);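 note: 0% = growth of vehicle-only cultures of the same strain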; conditions: S. cerevisiae rad50 strain growth inhibition; at 50.0 µM; hits give high values
How it was run: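 Inhibition values express reduced yeast growth in compound-treated cultures relative to vehicle-treated controls.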

[2] = NCI Yeast Anticancer Drug Screen. Data for the mec2-1 strain (AID 157); conditions: S. cerevisiae mec2-1 strain, at 50.0 µM, hits give high values
How it was run: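 Strain: mec2-1 (DNA repair/cell cycle alteration). Compound exposure, then growth measured; inhibition expressed relative to vehicle.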

[3] = NCI Yeast Anticancer Drug Screen. Data for the sgs1 mgt1 strain (AID 161);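 note: 0% = growth of cultures given vehicle only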; conditions: S. cerevisiae sgs1 mgt1 strain, at 50.0 µM, hits give high values
How it was run: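 Test agents were incubated with a DNA-repair-mutant yeast strain. Growth was then read and compared against vehicle-treated controls.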

[4] = NCI Yeast Anticancer Drug Screen. Data for the cln2 rad14 strain (AID 165);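 note: 0% = growth equal to vehicle treated cultures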; conditions: S. cerevisiae cln2 rad14 strain, at 50.0 µM, hits give high values
How it was run: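 Compounds are applied to the cln2 rad14 yeast strain, and growth is then compared with that of vehicle-treated cultures to give inhibition.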

[5] = NCI Yeast Anticancer Drug Screen. Data for the bub3 strain (AID 167); conditions: S. cerevisiae bub3 mutant strain, at 50.0 µM, hits give high values
How it was run: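 Steps: expose the mutant yeast strain to compound; grow alongside vehicle-treated cultures; measure growth; express inhibition against the vehicle cultures.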

[6] = NCI Yeast Anticancer Drug Screen. Data for the mlh1 rad18 strain (AID 175); conditions: S. cerevisiae mlh1 rad18 strain growth inhibition; at 50.0 µM; hits give high values
How it was run: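 Read-out is yeast growth inhibition, calculated against vehicle-only controls. The compound was applied to a strain engineered with DNA damage repair alterations.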

Measured: growth inhibition

CCCN=C(NC(=O)c1ccc(Cl)cc1)SC
inactive: [1] -16.3% | [2] -41.5% | [3] -6.05% | [4] -6.7% | [5] 8.05% | [6] -46.4%

Cc1c(Cl)cccc1NC(=O)OC/C=C/c1ccccc1
inactive: [1] 3.2% | [2] 33.2% | [3] 14.8% | [4] -9.35% | [5] 5.6% | [6] -10.9%

C=C1C(=O)OC2C1C(=O)C/C(C)=C/CCC1(C)OC21 (stereo not drawn)
inactive: [1] 35.6% | [2] 52% | [3] 63.2% | [4] 34% | [5] 66% | [6] 9.95%
